Rows were chosen to be rich in hits. Some 19% of all compounds tested hit in one or more screens of this group.
IL1B secr inh: inhibitors of inflammasome signaling (IL-1 beta secretion) | activity change, % at 57.5 µM | THP-1 LPS/ATP IL-1B secretion, AlphaLISA, 16 h; stronger effect = lower value | 360,000 compounds, 4.7% hits; in the data active means activity change below about -50%; inconclusive means mostly about -30% to -49%
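Secreted IL-1B measured by AlphaLISA bead assay after 16 h compound exposure of THP-1 cells; compounds (final up to 57.5 uM) added 1 h before LPS (250 ng/mL) and ATP (1.25 mM) stimulation; lower signal means less secretion.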
HT1080NT lethal: kills 2HG-producing HT-1080-NT fibrosarcoma cells | HT-1080-NT fibrosarcoma viability, CellTiter-Glo ATP luminescence, 48 h | Potency, µM (top dose mostly 46.1 µM), for inactives: top-dose activity, negative = less viability, usual class: cytotoxic | 360,000 compounds, 1.6% hits | AID 686970;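 further: NT is the 2HG producing partner of a matched IDH1 knockdown line; potency means the concentration at half of the fitted maximal effect; 0% = DMSO-treated cells and -100% = media-only wells without cells; nearly all actives have a fitted effect of over 55% in size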
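HT-1080-NT fibrosarcoma cells (2HG-overproducing), 750 cells/well in RPMI with 5% FBS, dosed after 2 h and incubated 48 h at 37C. CellTiter-Glo luminescence normalized to DMSO and no-cell wells; concentration-response curves fitted and classed.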
TDP1 cell noCPT: qHTS for Inhibitors of human tyrosyl-DNA phosphodiesterase 1 (TDP1): qHTS in cells in absence of CPT | DT40 Tdp1-/- hTDP1 cells, no CPT, ATP luminescence, 48 h | Potency, µM (titrated, usually from 46.2 µM), for inactives: at the highest dose activity change, negative = growth inhibition, actives largely listed as inhibitors | 420,000 compounds, 15% hits | AID 686978, 2013; further: potency means the concentration at half of the fitted maximal effect; nearly all actives have a fitted effect of over 55% in size
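Growth of hTDP1-complemented DT40 Tdp1-knockout cells is measured by ATP luminescence after at least 48 hr compound exposure at 37 °C, with DMSO substituting for the 20 nM CPT used in the parallel screen.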
ELG1 repair inh: inhibitors of ELG1-dependent DNA repair in HEK293T cells; HEK293T ELG1-luciferase reporter, luminescence, 16 h; DNA damage induced by 5-fluorouridine; 330,000 compounds, 2.3% hits; Potency, µM (highest dose often 46.1 µM), without a hit: top-dose activity change, negative = inhibition, most hits filed as inhibitors; AID 504467; further: potency means the concentration at half of the fitted maximal effect; nearly all actives have a fitted effect of over 55% in size
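DMSO vehicle served as the neutral condition. Each well held 2,000 cells given 5-fluorouridine plus compound; after 16 hr at 37 °C/5% CO2, ONE-Glo was added and luciferase measured 30 min later.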
DT40 TDP1 CPT: growth inhibition of DT40 Tdp1-/-;hTDP1 cells with camptothecin (screen for TDP1 inhibitors) | chicken DT40 Tdp1-/-;hTDP1 cells + 20 nM CPT, ATP luminescence, 48 h | Potency, µM (titrated, usually from 46.2 µM), inactives show top-dose activity change, negative = growth inhibition, hits mostly inhibitors | 420,000 compounds, 12% hits | AID 686979; further: potency means the concentration at half of the fitted maximal effect; nearly all actives have a fitted effect of over 55% in size
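Chicken DT40 Tdp1-/- cells complemented with human TDP1, 400 cells/well, exposed to compounds plus 20 nM camptothecin for at least 48 h at 37 C; viability read as ATP content by CellTiter-Glo luminescence.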
HT1080 IDH1KD tx: toxicity to HT-1080 IDH1 knockdown cells (counter line); HT-1080 IDH1 knockdown viability, ATP luminescence, 48 h; Potency, µM (doses to about 46.1 µM), without a hit: top-dose activity, negative = toxicity, actives largely listed as cytotoxic; 360,000 compounds, 2% hits;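 further: potency means the concentration at half of the fitted maximal effect; 0% = DMSO wells and -100% = cell-free medium wells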
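Luminescent ATP read-out (CellTiter-Glo, 10 min at room temperature) after 48 h compound exposure at 37 °C gave viability of IDH1-knockdown HT-1080 cells. Activity was normalised to DMSO and cell-free wells, then fitted as concentration-response curves.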
* marks the source's active call; other numbers are inactive results; ? = inconclusive; · = no result shown; [ ] = another dose, or the depositor's remark. Unless noted, the call rests on the fitted dose curve; in most records, active means well fitted curve in the direction sought with a large enough effect; inconclusive means small, poorly fitted or top-dose-only effect, or another doubt; inactive means no such curve, though single readings can be large; an effect the other way counts as inactive or inconclusive. Unless noted, on the % scale 0 is the no-effect control and ±100 the full control effect.

SMILES	IL1B secr inh	HT1080NT lethal	TDP1 cell noCPT	ELG1 repair inh	DT40 TDP1 CPT	HT1080 IDH1KD tx
O=C(COC(=O)CC1CC2CCC1C2)Nc1ccc(Cl)c(S(=O)(=O)N2CCOCC2)c1 (stereo unspecified)	44	-14%	?	-30%	16µM*	?
CCc1ccc(NC(=S)NC2CC3CCCC(C2)N3Cc2cccs2)cc1 (stereo unspecified)	-90*	?	?	-5%	18µM*	?
O=C(CC1CC2CCC1C2)N1CCN(S(=O)(=O)c2ccccc2C(F)(F)F)CC1 (stereo unspecified)	16	-9%	?	11µM*	-10%	0%
COc1ccc(Cc2nnc(NC(=O)c3ccc(OC)c(OC)c3)s2)cc1	28	-13%	23µM*	-18%	23µM*	-13%
CCOC(=O)C1CCN(CC(O)COCc2ccccc2)CC1 (stereo unspecified)	2	14%	-6%	11%	17%	-1%
Cc1ccc(S(=O)(=O)N[C@@H](C)C(=O)N2CCC(C(=O)N[C@@H](Cc3ccccc3)C(=O)O)CC2)cc1	-1	20%	23%	?	-3%	12%
COc1cccc(NC(=S)NC2CC3CCCC(C2)N3CC(C)C)c1 (stereo unspecified)	-16	12%	16µM*	10%	?	1%
Cc1cc2nc(-c3ccc(Cl)cc3)c(CC(C)(C)C)n2c(C)c1Br	10	-23%	?	·	15µM*	-26%
Cc1nc2c(-c3ccc(F)cc3)c(C)nn2c(C)c1CCC(=O)N1CCC(Cc2ccccc2)CC1	-11	-1%	23µM*	-20%	?	-11%
Cc1ccc(-c2noc(CCC(=O)N(C)c3ccccc3C)n2)cc1	-7	-4%	15µM*	?	?	-3%
Cc1ccc(NC(=O)c2cnc(SCC(=O)Nc3cc(C)on3)n(C)c2=O)cc1	·	·	-5%	·	-12%	·
NC(=O)c1c(NC(=O)Cc2ccccc2)sc2c1CCN(Cc1ccccc1)C2	-24	-5%	13µM*	3%	12µM*	-9%
COC(=O)[C@]1(C)CCC[C@@]2(C)C3CC[C@@]4(C)C[C@]3(CCC21)CC4=NO (stereo partly specified)	18	-3%	21µM*	?	?	-6%
Cc1[nH]n2c(=O)c(C#N)c(-c3ccccc3)nc2c1-c1ccccc1	50	8%	-11%	12%	3%	10%
Cc1cc(C)cc(OC(=O)c2cc(-c3ccc(Cl)cc3)on2)c1	·	·	-19%	·	-16%	·
COC(=O)c1cn(NC(=O)/C=C/c2cc(OC)ccc2OC)c(=O)c2ccccc12	8	-5%	?	-17%	-3%	-7%
NC(=O)c1ccc(Cn2c(C(=O)c3ccc(Cl)cc3)c3ccccc3[n+]2[O-])cc1	30	0%	?	13%	?	0%
CCc1ccc(-c2nc(CS(=O)CC(=O)NCCCN3CCOCC3)c(C)o2)cc1 (stereo unspecified)	38	-18%	7%	17%	-23%	3%
Cc1ccc(CSc2nc3cccnc3n2Cc2ccc(C(=O)NCCc3ccccc3)cc2)cc1	·	·	-7%	·	-15%	·
Cc1ccccc1-c1cccc([C@@H]2C[C@H]3[C@H](CON3C)CN2S(=O)(=O)c2ccccc2C)c1	-12	-10%	21µM*	·	?	-2%
COc1ccc(CCN2CC(C(=O)NCCc3cn[nH]c3)CCC2=O)cc1 (stereo unspecified)	-23	-5%	3%	9%	-13%	-2%
O=C(CCCCCN1C(=O)c2cccc3cccc(c23)C1=O)NCCCO	-7	3%	-4%	1%	26%	-1%
Cc1cc(N2CCN(c3ccccn3)CC2)n2cc(-c3ccccc3)nc2n1	-10	-5%	18µM*	?	21µM*	-17%
CCc1nc2c(OCCC3CCCCC3)cccn2c1N(C)C(=O)C1CC1	0	?	13µM*	·	18µM*	?
COc1ccc(OC)c(NC(=O)c2nc(SCc3ccc(F)cc3)ncc2Cl)c1	·	·	-14%	·	-11%	·
SMILES	IL1B secr inh	HT1080NT lethal	TDP1 cell noCPT	ELG1 repair inh	DT40 TDP1 CPT	HT1080 IDH1KD tx
COc1ccc([C@@H]2Sc3cc(OC)ccc3N(CCN(C(C)C)C(C)C)C(=O)[C@H]2OC(C)=O)cc1	-6	-14%	?	10%	21µM*	-25%
COC(=O)[C@]1(CC(C)C)N[C@H](c2ccc(SC3CCCCC3)c(OC)c2)[C@@H]2C(=O)N(C)C(=O)[C@@H]21	?	0%	18µM*	-20%	?	-10%
COC(=O)Cc1ccc(NC(=S)NCc2ccc(S(N)(=O)=O)cc2)cc1	45	-1%	-17%	15%	21µM*	-3%
COc1ccc(-n2c(=O)c(-c3ccc(Cl)cc3)nc3cnc(N(C)C)nc32)cc1	·	·	-2%	·	-20%	·
CCOC(=O)[C@]12CCCC=C1N(Cc1ccc(Cl)cc1Cl)C(=O)[C@H](CC(=O)N1CCOCC1)C2	8	-3%	15µM*	·	?	2%
Nc1c(N(CCC2=CCCCC2)C(=O)COc2ccc(F)cc2Cl)c(=O)[nH]c(=O)n1Cc1ccccc1	-55*	18µM*	6.5µM*	·	5.8µM*	10µM*
Cc1cccc(Cn2cc(S(=O)(=O)c3ccccc3)c(=O)c3cc(F)c(N4CCOCC4)cc32)c1	·	·	23µM*	·	26µM*	·
Cc1ccc2[nH]c(=O)c3cc(C(=O)N4CCN(c5ccccc5)CC4)sc3c2c1	·	·	?	·	-16%	·
CCOCC(=O)Nc1nc2ccc(OCC)cc2s1	-14	-6%	?	?	?	-13%
COc1ccc(-c2nnc(SCC(=O)NCc3ccc(C)cc3)nc2-c2ccc(OC)c(OC)c2)cc1OC	·	·	18µM*	·	15µM*	·
CCOC(=O)c1c(C)c(C(=O)N2CCN(c3ccc(F)cc3)CC2)c(C)n1C	6	-8%	?	-13%	?	-10%
CC(=O)Nc1c2c(nn1-c1ccc(Cl)cc1)CSC2	1	2%	-25%	-3%	4%	0%
COc1ccc(C(=O)Nc2cccc([N+](=O)[O-])c2)cc1Br	16	?	-24%	·	0%	-29%

Assay outcomes deposited in PubChem by National Center for Advancing Translational Sciences (NCATS).
